Assay results from PubChem BioAssay AID1362 (SRMLSC, 2008).
Out of some 190,000 compounds screened, about 4,000 (2.1%) were called active. The sample holds actives, similar compounds and a random draw of the others, so the mix is not that of the screen. Cut-off read from the data, not from the text of the source: active = inhibition above about 58%; inactive = the rest, inconclusive results apart; tested in S. cerevisiae.

Experiment: growth inhibition of WT strain, primary screen, mitochondrial fusion inhibitor project, WT and mutant strains, chemical genetic (AID 1362)
Settings: mitochondrial fusion phenotypic screen, at 10 µM
[1] = WT strain, growth inhibition, stronger effect = higher value

Row | SMILES | inhibition [1] | inhibition (mutant strain inhibition) [%]
1 | COc1ccc(C(=O)NNC(=O)c2cc(C)[nH]n2)cc1 | -20% (inactive) | -23.8
2 | CSc1ccccc1NC(=O)CN(C)CC(=O)Nc1cccc(Br)c1 | 21.6% (inactive) | -2.69
3 | Cn1c(SCc2c(F)cccc2Cl)nnc1-c1cnccn1 | 4.78% (inactive) | -6.62
4 | CC(C(=O)N=Nc1c(O)n(C)c2ccc(Br)cc12)n1cnc2ccccc2c1=O (stereo not drawn) | 17.8% (inactive) | 30.6
5 | Clc1ccc(Nc2nc(-c3cccs3)cs2)nc1 | 78.8% (active) | 68.5
6 | CCNC(=S)N(CCc1c(C)[nH]c2ccc(C)cc12)Cc1ccco1 | 22.5% (inactive) | -3.3
7 | CC(C)OCC(O)CN1CCN(C(c2ccccc2)c2ccccc2)CC1 (stereo not drawn) | 11% (inactive) | 3.96
8 | COc1ccc(C2CC(c3cccs3)=NN2C(=O)CSc2nncs2)cc1OC (stereo not drawn) | -1.36% (inactive) | -8.65
9 | Cc1nc(C)c(C(=O)N(c2ccc(C)c(C)c2)C(C(=O)NCc2ccco2)c2ccccc2)s1 (stereo not drawn) | 16.8% (inactive) | 9.51
10 | COc1ccccc1/C=N\Nc1cc(C)nc(-n2nc(C)cc2C)n1 | 69.1% (active) | 28.4
11 | Cc1cc(C)cc(OCC(=O)Nc2ccc(S(=O)(=O)Nc3ccccn3)cc2)c1 | -6.39% (inactive) | -7.44
12 | O=[N+]([O-])c1ccc(F)cc1Oc1nc(-c2cccnc2)nc2ccccc12 | 2.1% (inactive) | 3.69
13 | Cc1cc(C)cc(NC(=S)NCCc2c[nH]c3ccccc23)c1 | 70.2% (active) | 27.3
14 | CCCn1nc(C(=O)N2CCCc3ccccc32)c2ccccc2c1=O | 9.04% (inactive) | 8.88
15 | CCOC(=O)c1sc(=NC(=O)/C=C/c2cccs2)n(C)c1C | 11.4% (inactive) | -7.32
16 | N/C(=N\OC(=O)Nc1ccc(Cl)c(Cl)c1)c1ncc(C(F)(F)F)cc1Cl | 80.3% (active) | 78.5
17 | CC1CC(C)CN(CCC(=O)Nc2ccc3c(c2)CCC3)C1 (stereo not drawn) | 2.25% (inactive) | 2.32
18 | O=C(COc1ccc(Cl)cc1)N1CCN(S(=O)(=O)c2ccc(Cl)cc2)CC1 | -16.2% (inactive) | -6.77
19 | COc1ccc(N(C(=O)c2cccnc2)S(=O)(=O)c2ccc3c(c2)n(C)c(=O)n3C)cc1 | -46.4% (inactive) | -32.1
20 | C=CCOc1c(CNn2cn[nH]c2=S)cccc1OC | -4.69% (inactive) | -6.27
21 | S=C(NCc1ccc(Cl)cc1)NC1CCCCC1 | 68% (active) | 50.3
22 | CC1(C)CC2CC(C)(CN2c2ncnc3ccc(Br)cc23)C1 (stereo not drawn) | 64.4% (active) | 47.6
23 | CC(CN1CCOCC1)c1ccccc1 (stereo not drawn) | -5.68% (inactive) | 13.1
24 | Cc1nn(-c2ccccc2)c2sc(C(=O)N(Cc3ccco3)C(C)C(=O)NC(C)(C)C)cc12 (stereo not drawn) | 68.7% (active) | 1.44
25 | COc1ccc2c(c1)CCc1c(C(=O)N3CCCC3)noc1-2 | -10.3% (inactive) | -6.91
26 | O=C(Nc1nnc(C2COc3ccccc3O2)o1)c1ccc(F)cc1 (stereo not drawn) | 62.7% (active) | 52.9
27 | COCC(C)NCc1cc(Br)ccc1OC (stereo not drawn) | 7.52% (inactive) | 7.1

Row | SMILES | inhibition [1] | inhibition (mutant strain inhibition) [%]
28 | COc1ccc(NC(=S)Nc2ccc(S(N)(=O)=O)cc2)c(C)c1 | 13.8% (inactive) | 6.64
29 | CCOc1cc(/C=N/O)cc(Br)c1OC | -2.36% (inactive) | -20.3
30 | CC/C(=N\NC(=S)NC(C)C)c1ccc(OC(F)F)cc1 | 32% (inactive) | 43.5
31 | COc1cc(NC(=O)c2ccccc2NS(=O)(=O)c2ccc(Cl)s2)cc(OC)c1 | 67.2% (active) | 46.5
32 | CC(=O)Nc1cccc(-c2nc3ccccc3s2)c1C | -0.41% (inactive) | -5.28
33 | Cc1cccc(-n2nc3c(c2NC(=O)c2ccc(Br)o2)CSC3)c1C | 8.72% (inactive) | 6.28
34 | Cc1cc(C)n2nc(SCC(=O)NC(=O)NCc3ccco3)nc2n1 | 8.54% (inactive) | 10.4
35 | CC(=O)Nc1ccc(NC(=S)NC(=O)/C=C/c2ccccc2)cc1 | -1.35% (inactive) | -0.82
36 | CCn1nc(C)cc1C(=O)N1CCCC(C(=O)c2cccc(OC)c2)C1 (stereo not drawn) | -20.3% (inactive) | 1.68
37 | Cc1ccc(C)c(NC(=S)NNC(=O)c2csc(C)c2)c1 | -2.09% (inactive) | -14.4
38 | Cc1cc(C)cc(NS(=O)(=O)c2ccc(Oc3ncc(C(F)(F)F)cc3Cl)cc2)c1 | 75.5% (active) | 23.7
39 | COC(=O)CSc1nccc(-c2cccs2)n1 | -15.2% (inactive) | 12.6
40 | CCN1CCN(c2ccc(NC(=O)c3cnccn3)cc2)CC1 | 4.84% (inactive) | 4.5
41 | Cc1ccc(N(C(=O)c2sc(C)nc2C)C(C(=O)NC(C)(C)C)c2ccncc2)cc1 (stereo not drawn) | -8.21% (inactive) | 7.16
42 | O=C(Nc1ccccc1C(=O)O)c1cc(S(=O)(=O)N2CCCCC2)cs1 | 1.49% (inactive) | -6
43 | Cc1ccc(CNC(=O)c2cccnc2Cl)cc1 | -14.3% (inactive) | -25.1
44 | C/C(=N\NC(=S)NCc1ccccc1)C1CCCCC1 | 47.2% (inactive) | 53.3
45 | Cc1ccc2nc(C)cc(N/N=C/c3ccc(F)cc3)c2c1 | 6.16% (inactive) | 21
46 | CN(c1cccc(NC(=O)Nc2ccc(Cl)cc2)c1)S(C)(=O)=O | 96.2% (active) | -6.73
47 | O=C1/C(=C/c2cccs2)CCC1C1CCCC1 (stereo not drawn) | 9.28% (inactive) | 37.2
48 | CCO[C@H]1OC(C(=O)N2CCCCCCC2)=C[C@@H](c2ccc(C(F)(F)F)cc2)[C@@H]1CCCO | -11% (inactive) | 9.51
49 | Cc1cc([N+](=O)[O-])nn1CCCC(=O)Nc1cccnc1Cl | -5.91% (inactive) | -23.5
50 | O=C(NCCOc1ccccc1)c1ccccc1 | 3.33% (inactive) | 5.23
51 | Cc1nnc(CN(C)Cc2cn[nH]c2-c2ccc(-c3ccccc3)cc2)o1 | 6.53% (inactive) | -1.49
52 | C=CCNc1ncnc2ccc(Br)cc12 | 6.92% (inactive) | 5.26
53 | CCn1c(SCC(=O)c2ccc3ccccc3c2)nnc1-c1cccs1 | 16.5% (inactive) | -6.78
54 | COc1ccc(C(=O)N2CC3(C)CC2CC(C)(C)C3)cc1OC (stereo not drawn) | -9.9% (inactive) | 6.2
